Binding signal data for five sequences are collected here from article PMC8384837, “Expanding the binding specificity for RNA recognition by a PUF domain”.

One experiment addresses PUM1 PUF domain R8-KWN (Homo sapiens, UniProt Q14671 828-1176, N1122K;Y1123W;Q1126N). The experiment in a line: yeast three-hybrid, YBZ-1, SC-Leu-His + 0.5 mM 3-AT, 4 days. The following applies: tags: N-Gal4 AD-HA kept; label: inside an RPR1-promoter hybrid RNA with tandem MS2 sites; ssRNA. In outline: (§1)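 A centromeric plasmid in strain YBZ-1 co-expressed Pumilio-1 PUF domain libraries, randomized at the three base-contacting residues of each repeat, with matching RNA elements; the strain carries a LexA–MS2 coat fusion and a HIS3 reporter. After four days on SC-Leu (input) or SC-Leu-His + 0.5 mM 3-AT (selection), the repeat regions were PCR-amplified and Illumina-sequenced. The interaction score is the log change in variant frequency from input to selection, using log2 and a pseudocount of 1 where absent.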
As for “GGCUAGAACUAGUGGAUCCCCCGGCGCCCGGCGGCUCGAGCCCGGGUAAGCGUAAAUAGUCUGCAUGCCGCCGGGCGCCAUGCCUGCAGGUCGACUCUAGAAAACAUG”, the binding signal is 2.89 log2 enrichment (interaction score).
With “GGCUAGAACUAGUGGAUCCCCCGGCGCCCGGCGGCUCGAGCCCGGGUAAGUGUAAAUAGUCUGCAUGCCGCCGGGCGCCAUGCCUGCAGGUCGACUCUAGAAAACAUG”, the binding signal is 2.44 log2 enrichment (interaction score).
“GGCUAGAACUAGUGGAUCCCCCGGCGCCCGGCGGCUCGAGCCCGGGUAAGGGUAAAUAGUCUGCAUGCCGCCGGGCGCCAUGCCUGCAGGUCGACUCUAGAAAACAUG”: the binding signal was 2.68 log2 enrichment (interaction score).

The target of the next experiment is PUM1 PUF domain R5-RYC (Homo sapiens, UniProt Q14671 828-1176, C1007R;R1008Y;Q1011C). Described as above. The settings on record: tags: N-Gal4 AD-HA kept; label: inside an RPR1-promoter hybrid RNA with tandem MS2 sites; ssRNA. A digest of the protocol:
as §1
With “GGCUAGAACUAGUGGAUCCCCCGGCGCCCGGCGGCUCGAGCCCGGGUAAGUGUUAAUAGUCUGCAUGCCGCCGGGCGCCAUGCCUGCAGGUCGACUCUAGAAAACAUG”, the binding signal was 4.89 log2 enrichment (interaction score).
Consider “GGCUAGAACUAGUGGAUCCCCCGGCGCCCGGCGGCUCGAGCCCGGGUAAGUGUAAAUAGUCUGCAUGCCGCCGGGCGCCAUGCCUGCAGGUCGACUCUAGAAAACAUG”, for which the binding signal is 3.48 log2 enrichment (interaction score).
As to “GGCUAGAACUAGUGGAUCCCCCGGCGCCCGGCGGCUCGAGCCCGGGUAAGUGUCAAUAGUCUGCAUGCCGCCGGGCGCCAUGCCUGCAGGUCGACUCUAGAAAACAUG”, the binding signal is 4.73 log2 enrichment (interaction score).
